Measured values taken from PubChem BioAssay (NCATS).
Where “and” joins values, the source holds several entries; their conditions need not be identical. Equal values may be shown once. Inconclusive results are not listed. Calls of active or inactive are those of the source. The call rests on the fitted dose curve; in most records, active means well fitted curve in the direction sought with a large enough effect; inconclusive means small, poorly fitted or top-dose-only effect, or another doubt; inactive means no such curve, though single readings can be large; an effect the other way counts as inactive or inconclusive. Square brackets hold non-standard residues; d marks the D form. Peptide text beside a SMILES is read from it. 2Abz = Nc1ccccc1C(=O)O

How the values were obtained:
[1] = target: Cellular tumor antigen p53 (Homo sapiens) (UniProt P04637); assay: Primary qHTS for small molecule compounds that upregulate eGFP-tagged delta133p53alpha (in N-terminal) cells. (AID 2060322); settings: NCI-H358 eGFP-delta133p53alpha fluorescence, 24 h; activation: active compounds read high;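 further: 0% = DMSO vehicle and 100% = reference activator; nearly all actives have a fitted effect of over 75% in size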
Sequence of Cellular tumor antigen p53 (Homo sapiens) (P04637 whole entry, looked up): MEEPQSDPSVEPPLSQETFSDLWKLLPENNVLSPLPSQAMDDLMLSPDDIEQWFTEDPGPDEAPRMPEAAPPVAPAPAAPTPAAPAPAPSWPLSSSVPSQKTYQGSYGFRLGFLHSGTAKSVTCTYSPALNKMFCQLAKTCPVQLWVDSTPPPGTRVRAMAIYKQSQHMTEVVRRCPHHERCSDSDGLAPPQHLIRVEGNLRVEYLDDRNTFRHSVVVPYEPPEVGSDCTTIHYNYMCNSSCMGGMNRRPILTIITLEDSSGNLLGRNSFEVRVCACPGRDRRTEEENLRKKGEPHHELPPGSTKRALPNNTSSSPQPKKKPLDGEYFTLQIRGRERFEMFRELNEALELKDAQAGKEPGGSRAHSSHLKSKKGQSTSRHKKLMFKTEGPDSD
In short: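 NCI-H358 cells pre-induced 24 h with 10 ng/ml doxycycline to express N-terminal eGFP-delta133p53alpha, then dosed 24 h at 37C without doxycycline; fixed, Hoechst-stained, GFP intensity by laser scanning cytometry, normalized to DMSO (0%) and 57.5 uM 5-azacytidine (100%).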

[2] = target: Aldehyde dehydrogenase, mitochondrial (Homo sapiens) (UniProt P05091); assay: qHTS for Inhibitors of the Aldehyde Dehydrogenase Family (ALDH2) Primary screen (AID 2061308); settings: ALDH2 enzyme inhibition qHTS, 1536-well; series mostly up to 56 µM;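 further: plate controls were vehicle for no effect and reference inhibitor for full effect; nearly all actives have a fitted effect of over 55% in size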
[3] = target: Retinaldehyde dehydrogenase 3 (Homo sapiens) (UniProt P47895); assay: qHTS for Inhibitors of the Aldehyde Dehydrogenase Family (ALDH1A3) Primary screen (AID 2061315); settings: ALDH inhibition qHTS; series mostly up to 56 µM;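 further: plate controls were DMSO vehicle for no effect and reference inhibitor for full effect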

C=C(C(=O)O)[C@@H]1CC=C2CCC[C@H](C)[C@@]2(C)C1
inactive: activation [1] -21.4% | Potency [2] | Potency [3]

CC(C)(C)NC(=O)[C@@H]1CN(Cc2cccnc2)CCN1C[C@@H](O)C[C@@H](Cc1ccccc1)C(=O)N[C@H]1c2ccccc2C[C@H]1O
inactive: activation [1] -2.82% and 2.86% | Potency [2] | Potency [3]

CC/C=C\C[C@H]1C(=O)C=C[C@@H]1CCCCCCCC(=O)O
inactive: activation [1] -8.93% | Potency [2] | Potency [3]

CC1=CC2(O)/C=C/C(C)(O)CC(O)/C=C/C(=O)OC23C(=O)NC(CC(C)C)C3C1C (configuration not stated)
inactive: activation [1] -2.29% | Potency [2] | Potency [3]

C=C1CCC2C(OC(=O)C2(O)COC(C)=O)C2C(=C)C(O)CC12 (configuration not stated)
inactive: activation [1] -3.82% | Potency [2] | Potency [3]

O=C(O)/C=C/c1ccc(O)c(O[C@@H]2O[C@H](CO)[C@@H](O)[C@H](O)[C@H]2O)c1
inactive: activation [1] 16% | Potency [2] | Potency [3]

CC(=O)O[C@H]1C[C@@H](O)C(C)(C)C2C[C@@H](OC(C)=O)[C@@]3(C)C4=CCC(C(CO)CC(O)C5OC5(C)C)[C@]4(C)CCC3[C@]21C (some centres not stated)
inactive: activation [1] -9.16% | Potency [2] | Potency [3]

CC1=CC(=O)C[C@H]2[C@@H]1CC[C@@H](C)[C@]21CO[C@H](c2ccoc2)C1=O
inactive: activation [1] -3.82% | Potency [2] | Potency [3]

CCC(C)C1NC(=O)C2CCCN2C(=O)C(C(C)C)NC(=O)c2ccccc2NC(=O)C(Cc2ccc(O)cc2)NC(=O)C(C)NC(=O)C(C(C)O)NC1=O (configuration not stated) (cyclo([2Abz]VPITAY); configuration not given here)
inactive: activation [1] 0.763% | Potency [2] | Potency [3]
